LMP1 NFkB inh = reduces LMP1-driven NF-kappaB luciferase signal | LMP1-induced NF-kappaB luciferase reporter cells, luminescence | inhibition, % at 12.5 µM | 0.69% of 350,000 active; in the data active = inhibition above about 41%;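 also: 0% = neutral control wells and 100% = reference inhibitor control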
LGR2 inh = inhibitors of bursicon-induced Drosophila LGR2 receptor cAMP signaling | HEK293 LGR2, CRE-luciferase, bursicon-stimulated, 4 h | inhibition, % at 9.99 µM | 0.35% of 380,000 active | AID 720647;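 active = drop in luminescence signal, shown as inhibition above about 50% in the replicate tests, limit read from the data, passing the limit was not always enough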;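 also: agonist challenge used bursicon conditioned medium at about half maximal strength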
TROY signal inh = blocks TROY-dependent signaling in reporter cells; Q293 LMP1-TROYcd NF-kB luciferase reporter, 4 h; inhibition, % at 10 µM; 0.98% of 360,000 active;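 active = compounds whose plate-normalised and pattern-corrected inhibition of the luciferase reporter signal at the single screening dose is 50% or more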
EWS-Fli block = EWS/Fli transcriptional activity inhibition | A673 NR0B1-luciferase reporter, viability-normalised | inhibition, % at 12.6 µM | 0.67% of 350,000 active;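 active = mean inhibition of at least 50% after viability correction, with every replicate also passing that limit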;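 also: firefly luciferase signal divided by Alamar Blue viability fluorescence both relative to DMSO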
TWEAK Fn14 block = inhibitors of TWEAK-Fn14 interaction signaling; TWEAK-stimulated Fn14 reporter cells, luciferase luminescence, 8 h; inhibition, % at 10 µM; 2% of 360,000 active; AID 1159606; in the data active = inhibition above about 50%
* marks the source's active call; other numbers are inactive results. This is a sample that favours compounds with a hit; in the whole collection about 2.5% have one here.

Results for COc1ccc(CNC[C@@H](CCCCN(C)Cc2ccc(OC)cc2)N2C[C@H](c3ccccc3)N(CCc3ccc(Cl)c(Cl)c3)C(=O)C2=O)cc1 ?
LMP1 NFkB inh: 89*; TROY signal inh: 34; TWEAK Fn14 block: 97*

How did COc1ccc2c(c1)CC/C(=C\c1ccc(OC)c(Cn3cccn3)c1)C2=O do in these assays?
LMP1 NFkB inh: -25; TROY signal inh: 44; TWEAK Fn14 block: 59*

Results for C[C@H](CO)N1C[C@H](C)[C@H](CN(C)S(=O)(=O)c2ccc(Cl)cc2)OCc2ccccc2-c2ccccc2C1=O ?
LGR2 inh: 15; EWS-Fli block: 0

Results for O=[N+]([O-])c1c(Nc2ccccc2O)cc(Cl)c2nonc12 ?
LMP1 NFkB inh: 79*; LGR2 inh: 38; TROY signal inh: 64*; EWS-Fli block: 66*; TWEAK Fn14 block: 27

How did CCCN1CCc2c(sc(NC(=O)c3ccc(S(=O)(=O)N4CCCC4)cc3)c2C(N)=O)C1 do in these assays?
LMP1 NFkB inh: -4; LGR2 inh: -9; TROY signal inh: -25; TWEAK Fn14 block: -4

Results for COc1ccc(NS(=O)(=O)c2cc(NC(=O)c3ccc(=O)[nH]n3)ccc2C)cc1 ?
LMP1 NFkB inh: -9; LGR2 inh: -8; TROY signal inh: 18; EWS-Fli block: 56*; TWEAK Fn14 block: 12

How did Cc1noc(C)c1COC(=O)c1cccc(S(=O)(=O)N2c3ccccc3CC2C)c1 (stereo not given) do in these assays?
LMP1 NFkB inh: 10; TROY signal inh: 19; TWEAK Fn14 block: 53*

Results for C[C@@H]1CN([C@H](C)CO)C(=O)c2cc(NC(=O)Nc3cccc4ccccc34)ccc2O[C@@H]1CN(C)Cc1ccccc1 ?
LGR2 inh: 17; EWS-Fli block: 1

How did Cc1ccc(S(=O)(=O)Nc2cccc3ncccc23)s1 do in these assays?
LMP1 NFkB inh: 17; TROY signal inh: 85*; TWEAK Fn14 block: 108*

How did C[C@H]1CN([C@@H](C)CO)C(=O)c2cc(C3=CCCCC3)cnc2O[C@@H]1CN(C)C(=O)c1cccnc1 do in these assays?
LGR2 inh: -6; EWS-Fli block: -14

What do the screens show for `COc1ccccc1C=C1CCc2ccccc2C1=O`?
LGR2 inh: 24; TROY signal inh: 27; EWS-Fli block: -36; TWEAK Fn14 block: 72*

Results for O=C(Nc1ccc(F)cc1)Nc1ccc2c(c1)[C@@H]1C[C@H](CC(=O)N3CCOCC3)O[C@H](CO)[C@@H]1O2 ?
LGR2 inh: 3; EWS-Fli block: 5

Results for C=CCn1c(NC(=O)c2ccccc2Cl)c(C#N)c2nc3ccccc3nc21 ?
LMP1 NFkB inh: 5; TROY signal inh: 66*; TWEAK Fn14 block: 13

What do the screens show for `CC(C)C1Nc2c(O)cc(Cl)c([N+](=O)[O-])c2C2C=CCC21` (stereo not given)?
LMP1 NFkB inh: 18; LGR2 inh: 13; TROY signal inh: 58*; EWS-Fli block: 9; TWEAK Fn14 block: 27

How did C[C@H](CO)N1C[C@H](C)[C@@H](CN(C)Cc2cccnc2)Oc2ncc(-c3cccc(F)c3)cc2C1=O do in these assays?
LGR2 inh: 27; EWS-Fli block: 4

Results for CCc1cccc(CC)c1NC(=O)/C(C#N)=C/c1ccccc1C(F)(F)F ?
LMP1 NFkB inh: 3; LGR2 inh: 41; TROY signal inh: 42; TWEAK Fn14 block: 83*

Results for C[C@H]1CN([C@@H](C)CO)C(=O)c2cc(NC(=O)C3CC3)ccc2O[C@@H]1CN(C)S(=O)(=O)c1ccc(F)cc1 ?
LGR2 inh: -1; EWS-Fli block: -2

What do the screens show for `Cc1nnc(SCC(=O)Nc2ccccc2NC(=O)CSc2nnc(C)s2)s1`?
LMP1 NFkB inh: 4; LGR2 inh: 1; TROY signal inh: -2; TWEAK Fn14 block: 9

Results for CCc1n[n+](CC(=O)c2ccccc2)c(N)s1 ?
LMP1 NFkB inh: 52*; LGR2 inh: 81*; TROY signal inh: 58*; EWS-Fli block: 59*; TWEAK Fn14 block: 82*

How did COc1ccc(OCC(=O)N2CCN(c3nnc(-c4ccccc4)c4ccccc34)CC2)cc1 do in these assays?
LMP1 NFkB inh: 9; TROY signal inh: 27; TWEAK Fn14 block: 7

What do the screens show for `COc1ccc(C(=O)Nc2ccccc2C(N)=O)cc1`?
LMP1 NFkB inh: -9; LGR2 inh: -14; TROY signal inh: -45; TWEAK Fn14 block: -16

Results for NS(=O)(=O)c1ccc(CCNC(=O)CNC(=O)c2ccccc2Br)cc1 ?
LMP1 NFkB inh: 1; LGR2 inh: 0; TROY signal inh: 1; EWS-Fli block: 7; TWEAK Fn14 block: 51*

How did Cn1c2ccccc2c(=O)c2ccc(C#CC3(N)CCCCC3)cc21 do in these assays?
LMP1 NFkB inh: 1; LGR2 inh: 5; TROY signal inh: 62*; EWS-Fli block: -86; TWEAK Fn14 block: 34

What do the screens show for `Cc1noc(C)c1S(=O)(=O)Nc1cccc2c1O[C@H](CN(C)Cc1ccncc1)[C@H](C)CN([C@H](C)CO)C2=O`?
LGR2 inh: 1; EWS-Fli block: -5

How did CN1CCN(c2ccc(NC(=O)c3sc4ccccc4c3Cl)cc2)CC1 do in these assays?
LMP1 NFkB inh: 13; LGR2 inh: 64*; TROY signal inh: 60*; EWS-Fli block: 19; TWEAK Fn14 block: -30

What do the screens show for `CC(=C1SC(=S)NC1=O)c1ccccc1`?
LMP1 NFkB inh: 7; LGR2 inh: -7; TROY signal inh: -20; EWS-Fli block: 4; TWEAK Fn14 block: -9

Results for O=C(CSCC(=O)N1CCCc2ccccc21)Nc1nc(-c2ccccc2)cs1 ?
LMP1 NFkB inh: 3; LGR2 inh: 14; TROY signal inh: 45; EWS-Fli block: -11; TWEAK Fn14 block: 52*

How did CCC(=O)N1C[C@H]2[C@@H](c3ccccc31)[C@H](CO)N2C(=O)Nc1ccccc1 do in these assays?
LGR2 inh: -16; EWS-Fli block: -5

What do the screens show for `COc1ccc(-c2csc(C3=C(O)CN(Cc4ccc(Cl)cc4)C3=N)n2)cc1OC`?
LMP1 NFkB inh: 13; LGR2 inh: -18; TROY signal inh: 16; EWS-Fli block: 11; TWEAK Fn14 block: -10

Results for C[C@@H]1CN([C@H](C)CO)C(=O)c2cc(NC(=O)Nc3ccccc3)ccc2O[C@@H](C)CCCCO[C@@H]1CN(C)C ?
LGR2 inh: 7; EWS-Fli block: -5

What do the screens show for `COc1ccc(Sc2ccc(/C=C3\C(=O)NN(c4ccccc4)C3=O)o2)cc1`?
LMP1 NFkB inh: 0; LGR2 inh: -12; TROY signal inh: 17; TWEAK Fn14 block: 93*

Results for CCCCn1c(NC(C)=O)c(C#N)c2nc3ccccc3nc21 ?
LMP1 NFkB inh: -12; TROY signal inh: 12; TWEAK Fn14 block: -1

What do the screens show for `C[C@H](CO)N1C[C@H](C)[C@@H](CN(C)C(=O)Nc2ccc3c(c2)OCO3)Oc2c(NS(C)(=O)=O)cccc2C1=O`?
EWS-Fli block: -8

How did COc1ccc(NC(=O)c2cc3c(s2)CCC(C)C3)cc1S(=O)(=O)N1CCOCC1 (stereo not given) do in these assays?
LMP1 NFkB inh: 20; LGR2 inh: 22; TROY signal inh: 51*; TWEAK Fn14 block: 79*
